Laboratory results as given in PubChem BioAssay (Tox21).
Records with an inconclusive call do not appear. Activity calls are given as the source filed them. Calls follow the shape of the dose curve; as a rule, active = well fitted activation curve with a large enough effect in the repeat runs; inconclusive = weak or mixed curves; inactive = flat fitted curve, though single readings scatter.

experiment: A CellTox Green Cytotoxicity Assay to monitor cytotoxicity in HEK293 cells - 16 hour (AID 1224888); settings: CellTox Green fluorescence; series mostly up to 76.8 µM; activity change: at the top concentration; also: nearly all actives have a fitted effect of over 35% in size
Description: National Center for Advancing Translational Sciences [NCATS]
NIH Chemical Genomics Center [NCGC]
U.S. Environmental Protection Agency [EPA]
National Institutes of Environmental Health Sciences [NIEHS]
National Toxicology Program [NTP]
Cell-based models are critical for drug discovery. Determining the natural cytotoxic effects resulting from test compounds is an essential research activity. A CellTox Green Cytotoxicity Assay to monitor cytotoxicity in real time of continues cell culture during 40 hours of the compound treatment was used to screen Tox21 10K library compounds in Hek293 cells. CellTox Green Cytotoxicity Assay is a nonlytic, homogeneous, biofluorescent method to measure cytotoxicity in cell culture after experimental manipulation. The assay system uses a proprietary asymmetric cyanine dye that is excluded from viable cells but preferentially stains the dead cell's DNA. […] Viable cells produce no appreciable increases in fluorescence. Therefore, the fluorescence signal produced by the binding interaction with dead cell DNA is proportional to cytotoxicity.
The mixture of Hek293 cell suspension and reagents were dispensed at 600cells/6 ul/well in 1536-well tissue culture treated black solid bottom plates using a Multidrop dispenser. After the assay plates were incubated at a 37 C/5% CO2 incubator for 5 hours, 23 nL of compounds dissolved in DMSO, positive and negative controls was transferred to the assay plate by a pintool work station. The plates were incubated at 37 C for 40 hours. The fluorescence intensity were measured at 0h, 8h, 16h, 24h, 32h and 40h time points using ViewLux plate reader during compound treatment.
% is scaled to controls: 0 for no effect and ±100 for the full control effect; potency is read from the fitted curve at half-maximal effect.

Row | SMILES | activity change | Potency
1 | C=CC(C)(CCC=C(C)C)OC(=O)CC(C)C (stereo not given) | -0.598% (inactive) | –
2 | CC(=O)Nc1ccc(C)cc1C | -2.13% (inactive) | –
3 | CC(=O)NC1(c2cccc(F)c2)CCN(CC[C@@]2(c3ccc(Cl)c(Cl)c3)CN(c3ccccc3)C(=O)CO2)CC1 | 3.16% (inactive) | –
4 | CC1(C)S[C@@H]2[C@H](NC(=O)C(c3ccccc3)S(=O)(=O)O)C(=O)N2[C@H]1C(=O)O (stereo not given in full) | 0.211% [at 35.3 µM, stronger effect = higher value] (inactive) | –
5 | C1C[C@@H]2[C@H]3CC[C@H](C3)[C@@H]2C1 | 4.71% (inactive) | –
6 | C[C@@H](O[C@H]1OCCN(Cc2n[nH]c(=O)[nH]2)[C@H]1c1ccc(F)cc1)c1cc(C(F)(F)F)cc(C(F)(F)F)c1 | 23.2% [at 35.3 µM, stronger effect = higher value] (inactive) | –
7 | COc1cc(C(=O)NCCCCCC(=O)O)cc(OC)c1OC | -5.57% [at 35.3 µM, stronger effect = higher value] (inactive) | –
8 | CC1(C)[C@@H](OC(=O)CCC(=O)O)CC[C@]2(C)[C@H]3C(=O)C=C4[C@@H]5C[C@@](C)(C(=O)O)CC[C@]5(C)CC[C@@]4(C)[C@]3(C)CC[C@@H]12 | -10.1% [at 35.3 µM, stronger effect = higher value] (inactive) | –
9 | CC(=O)OCC(=O)NCCCOc1cccc(CN2CCCCC2)c1 | -1.68% [at 35.3 µM, stronger effect = higher value] (inactive) | –
10 | c1csc(SSc2cccs2)c1 | 13% (inactive) | –
11 | COC(=O)CS | -2.63% (inactive) | –
12 | CC(C)(O)c1ccc(CNC(=O)c2cccnc2Oc2ccc3nonc3c2)cc1 | -4.43% (inactive) | –
13 | N#CCc1ccc(Cl)cc1Cl | 2.62% (inactive) | –
14 | CC(C)Nc1cccnc1N1CCN(C(=O)c2cc3cc(NS(C)(=O)=O)ccc3[nH]2)CC1 | -11.6% [at 35.3 µM, stronger effect = higher value] (inactive) | –
15 | CCn1cc(C(=O)O)c(=O)c2cc(F)c(N3CCNCC3)cc21 | -1.95% [at 35.3 µM, stronger effect = higher value] (inactive) | –
16 | C[C@H]1c2cccc(O)c2C(O)=C2C(=O)[C@]3(O)C(O)=C(C(N)=O)C(=O)[C@@H](N(C)C)[C@@H]3[C@@H](O)[C@@H]21 | 6.21% [at 35.3 µM, stronger effect = higher value] (inactive) | –
17 | CN(C)CCN1C(=O)c2ccccc2N(C)c2ccccc21 | 4.92% [at 35.3 µM, stronger effect = higher value] (inactive) | –
18 | C=C(C)C(=O)OCCOCCOC(=O)C(=C)C | -2.52% (inactive) | –
19 | C1COC1 | -1.91% (inactive) | –
20 | CCCCCCCCCCCCCCN(CCO)CCO | – | 54.9 µM (active)

Row | SMILES | activity change | Potency
21 | O=C(O)CCC(=O)C(=O)O | -9.85% (inactive) | –
22 | CS(=O)(=O)c1ccc(-c2cn3ccccc3n2)cc1 | 0.281% [at 35.3 µM, stronger effect = higher value] (inactive) | –
23 | CCOC(=O)OC(C)OC(=O)[C@@H]1N2C(=O)[C@@H](NC(=O)[C@H](N)c3ccccc3)[C@H]2SC1(C)C (stereo not given in full) | -0.337% [at 35.3 µM, stronger effect = higher value] (inactive) | –
24 | CCC(=O)OC | -5.95% (inactive) | –
25 | Oc1cccc(O)c1O | -8.16% (inactive) | –
26 | CCOC(=O)c1ccccc1C(=C1C=C(Br)C(=O)C(Br)=C1)c1cc(Br)c(O)c(Br)c1 | 2.33% [at 35.3 µM, stronger effect = higher value] (inactive) | –
27 | CC1=Nc2ccc3ccccc3c2C1(C)C | 17.6% (inactive) | –
28 | C[C@@H]1CN(CCCn2c3ccccc3c3ccccc32)C[C@H](C)N1 | – | 21.3 µM (active)
29 | CC(=O)c1cc2ccccc2s1 | 1.14% [at 35.3 µM, stronger effect = higher value] (inactive) | –
30 | O=C(CCCN1CC=C(n2c(=O)[nH]c3ccccc32)CC1)c1ccc(F)cc1 | -9.86% [at 35.3 µM, stronger effect = higher value] (inactive) | –
31 | CCCCOc1ccc(OCCCN2CCOCC2)cc1 | -13.8% [at 35.3 µM, stronger effect = higher value] (inactive) | –
32 | Cc1ccc(C(C)(C)O)cc1 | -10.6% (inactive) | –
33 | O=[N+]([O-])c1ccc(Nc2ccc(Nc3ccccc3)c(S(=O)(=O)O)c2)c([N+](=O)[O-])c1 | -0.294% (inactive) | –
34 | CCCCCCCCCCC(=O)O | -0.513% (inactive) | –
35 | CC(=O)[C@H]1[C@H](C#N)C[C@H]2[C@@H]3CC=C4C[C@@H](O)CC[C@]4(C)[C@H]3CC[C@@]21C | -3.59% [at 35.3 µM, stronger effect = higher value] (inactive) | –
36 | CCN(CC)CCNC(=O)COc1ccc(OC)cc1 | 1.42% [at 35.3 µM, stronger effect = higher value] (inactive) | –
37 | CCCCC(CC)CN (stereo not given) | 1.54% (inactive) | –
38 | CC(=O)N/N=C/c1ccc([N+](=O)[O-])o1 | -0.139% [at 35.3 µM, stronger effect = higher value] (inactive) | –
39 | CC(C)=CCC/C(C)=C/CC/C(C)=C/CCC(=O)OC/C=C(\C)CCC=C(C)C | -14.5% [at 35.3 µM, stronger effect = higher value] (inactive) | –
40 | Cc1cc2c(OCC(CNC(C)(C)C)OC(=O)c3ccccc3)cccc2[nH]1 (stereo not given) | 4.64% [at 35.3 µM, stronger effect = higher value] (inactive) | –
